# Screening results deposited in PubChem by National Center for Advancing Translational Sciences (NCATS).
# Sm TGR block: blocks Schistosoma mansoni thioredoxin glutathione reductase. Potency, µM (top dose mostly 114 µM), hits mostly inhibitors. purified TGR, DTNB reduction, TNB absorbance 405 nm. 360,000 compounds, 3% hits. Q962Y6; active = well fitted inhibition curve with a large enough effect; inconclusive = small, poorly fitted or top-dose-only effect; inactive = no such curve, though single readings can be large or run the other way; also: nearly all actives have a fitted effect of over 60% in size
#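 First, TGR (20 nM dispensed) and NADPH were mixed with compound. Second, a 15 min room-temperature incubation followed. Third, further NADPH and then DTNB were added to start the reaction. Finally, TNB absorbance was monitored kinetically.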
# LASV entry inh: Lassa virus entry inhibition; Lassa virus pseudotype entry inhibition, cell reporter; Potency, µM (doses to about 37.9 µM), usual class: inhibitors; 300,000 compounds, 1.2% hits; calls by dose curve; tested in HEK293 cells; also: nearly all actives have a fitted effect of over 50% in size
# MARV entry inh: blocks Marburg virus binding to or entry into cells | Marburg virus pseudotyped entry inhibition, cell reporter | Potency, µM (doses to about 37.8 µM), usual class: inhibitors | 300,000 compounds, 1.8% hits | AID 540276; calls by dose curve; tested in HEK293 cells
# FMDV antiviral: blocks foot and mouth disease virus; Potency, µM (top dose mostly 57.9 µM), actives largely listed as inhibitors; 410,000 compounds, 1.2% hits; FMDV antiviral cell-based qHTS; calls by dose curve; tested in HEK293T cells; also: read-out not given here; nearly all actives have a fitted effect of over 45% in size
# VACV Venus inh: inhibitors of vaccinia virus (Venus reporter) | Potency, µM (series often up to 36.5 µM), usual class: inhibitors | AID 720580 | Vaccinia virus Venus reporter expression, fluorescence | 330,000 compounds, 0.46% hits; calls by dose curve; tested in A549 cells; also: nearly all actives have a fitted effect of over 30% in size
# Vaccinia mCherry: vaccinia inhibition (mCherry reporter). Vaccinia virus mCherry reporter infection, fluorescence. Potency, µM (top dose mostly 36.5 µM), hits mostly inhibitors. 310,000 compounds, 0.63% hits. AID 720579; calls by dose curve; tested in A549 cells; also: nearly all actives have a fitted effect of over 35% in size
# Hits are given with their value; i = inactive; ? = inconclusive; nt = no result given; ! = a repeat was not active; [ ] = another dose, or the depositor's remark. Most compounds without a hit are left out; they make up all but 5.4% or so of the library.
SMILES,Sm TGR block,LASV entry inh,MARV entry inh,FMDV antiviral,VACV Venus inh,Vaccinia mCherry
O=C(/C=C/c1ccco1)NCc1ccccn1,3.5µM,nt,nt,i,i,i
O=C(/C=C/c1ccco1)N(c1ccccn1)c1ccccn1,32µM,i,i,i,i,i
CCCCCCC(=O)OC1CC(C)(C)NC(C)(C)C1,nt,?,?,i,nt,nt
CCCSc1ccccc1C(=O)N1CCN(C(=O)c2ccco2)CC1,i,?,i,i,i,i
O=C(Nc1ccccc1)C1=C(c2ccccc2)S(=O)(=O)CCS1(=O)=O,0.25µM,?,2.8µM,14µM,?,?
CN1C(=O)[C@]2(c3ccccc31)[C@H]1CCCC=C1C(C#N)=C(N)C2(C#N)C#N,nt,nt,i,nt,nt,nt
Cc1ccc(NC(=O)CC(c2ccc(F)cc2)N2Cc3ccccc3C2=O)cc1C (stereo not drawn),i,i,nt,i,i,i
CCOC(=O)NN=Cc1ccccc1-c1cc(OC)ccc1OC,nt,nt,i,nt,nt,nt
N=c1sc2ccccc2n1-c1ccccc1,i,i,i,i,nt,nt
CN(C)S(=O)(=O)c1cccc(NC(=S)NCCCn2ccnc2)c1,50µM,i,i,i,i,i
O=C(Cn1c(=O)n(-c2ccccc2Cl)c(=O)c2sc3ccccc3c21)NC1CCCCC1,i,i,i,i,i,i
CCOC(=O)C(C(C)=O)c1c(Br)c(O)c(O)c2c(C(=O)c3ccc(C)cc3)coc12 (stereo not drawn),4.5µM,i,2.3µM!,i,13µM,13µM
COc1ccc2c(c1)c(C(O)CN1CCC3(CC1)OCCO3)c(C)n2C (stereo not drawn),25µM,nt,i,nt,nt,nt
O=C1C=CC(=O)N1CCCCCCCCCCN1C(=O)C=CC1=O,nt,?,?,20µM,i,i
O=C(c1cccc2cccc(O)c12)N1CCCCC1,40µM,i,i,i,i,i
Cc1ccc(C(=O)n2nc(-c3ccco3)nc2N)cc1,?,i,i,?,i,i
Cc1[nH]c2ccccc2c1C(=O)CCl,2µM,nt,nt,25µM,?,?
COc1cccc(NC(=O)CCc2nc(-c3cc(OC)c(OC)c(OC)c3)no2)c1,i,i,i,i,i,i
Cn1nnnc1Sc1ncnc2scc(-c3ccccc3Br)c12,i,nt,nt,?,nt,nt
CCOC(=O)Cc1ccc(NC(=O)N2CCOc3ccc(C)cc32)cc1,i,i,nt,i,i,i
O=C1c2ccccc2C(=O)C1c1nccc2ccccc12,i,?,2.5µM,i,i,i
COc1ccc(-c2sc3cc(OC)c(OC)cc3c2C#CC2(O)CCCCC2)cc1,8.91µM,nt,nt,i,i,?
Cn1nnnc1Sc1ncnc2scc(-c3ccccc3)c12,i,?,7.08µM,22.4µM,?,?
O=C(O)CCCn1cc(NC(=O)COc2ccccc2F)cn1,i,?,i,10µM!,i,i
Cc1nn(-c2ccccc2)nc1C(=O)Nc1cccc(C(=O)NC2CC2)c1,nt,nt,nt,32µM,?,i
SMILES,Sm TGR block,LASV entry inh,MARV entry inh,FMDV antiviral,VACV Venus inh,Vaccinia mCherry
COc1ccc(CCNC(=O)CSc2ccc(-c3ccco3)nn2)cc1,12.6µM,i,i,i,i,i
COc1ccc(OC)c(-c2cc(-c3cccnc3)nc(N)c2C#N)c1,i,?,1.4µM,?,i[7.34 µM],i[7.34 µM]
COCCn1c(C)cc(O)c(C(c2cccc(F)c2)N2CCN(c3ccccc3)CC2)c1=O (stereo not drawn),7.9µM,i,nt,i,i,i
COc1ccc(-c2cc3ccc(OC)cc3cn2)cc1,16µM,nt,nt,i,i,i
CCCCN1CC[C@H]2C=CC[C@@H](C(=O)NC3CCCCC3)[C@H]2C1=O,nt,nt,nt,nt,i,i
O=C(CCS(=O)NCc1ccccc1)NCc1ccccc1 (stereo not drawn),31.6µM,nt,i,nt,nt,nt
CCN(Cc1ccncc1)Cc1ccc2c(c1)CN(C(=O)c1cccc3c(C)c(C)[nH]c13)CCO2,nt,nt,nt,i,i,i
CSc1nc(-c2ccco2)nn1C(=O)c1ccccc1,16µM,i,i,i,i,i
CCOc1ccc(NC(=O)Nc2cc(OCC(F)(F)F)cc(OCC(F)(F)F)c2)cc1,i,?,?,i,i,i
Cc1ccccc1NC(=O)C1CCN(C(=O)c2cnn(-c3ccccc3)c2-n2cccc2)CC1,i,i,?,i,i,i
